The values that follow come from the supplement of paper PMC9950053.

Counter-ions that a name gives are not always drawn.

The subject of the test is Danio rerio larvae (5 dpf). The test can be described thus: excitability (activity period 17 minus period 16, 1-s interval sound) minus DMSO control (percentage points); higher = more acoustic excitability than DMSO larvae. The conditions noted are these: 10 µM; exposure time: 3 h pre-incubation + 3 h imaging. Here is the method:
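Wild-type 5 dpf zebrafish larvae (n=48 per drug, 96-well plates, 28.5 °C) were exposed to Tocris FDA-approved library compounds at 10 µM (0.1% DMSO) for 3 h before and 3 h during imaging. Images were taken every 6 s during visual (moving coloured lines) and acoustic stimuli, and larvae were tracked with the DeepLabCut-based Z-LaP Tracker. Each behavioural measure is the treated-group mean minus the DMSO vehicle control mean (n=844), in percentage points. This mapping covers compounds with 4-character plate codes.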
As for `CC[C@@H](C(N)=O)N1CCCC1=O` [Levetiracetam], the excitability amounted to 1.58.
With `N[C@@H]1C[C@H]1c1ccccc1` [Tranylcypromine hydrochloride], the excitability was determined as 3.55.
Consider `COc1cc2c(cc1OC)C1CC(=O)C(CC(C)C)CN1CC2` (stereo unspecified) [Tetrabenazine], for which the excitability turned out to be 22.4.
Take `C=C1C[C@@H]2[C@H](CC[C@]3(C)C(=O)CC[C@@H]23)[C@@]2(C)C=CC(=O)C=C12` [Exemestane]: the excitability was found to be 11.9.
As for `CC(C)C[C@H]1C(=O)N2CCC[C@H]2[C@]2(O)O[C@](NC(=O)[C@@H]3C=C4c5cccc6[nH]c(Br)c(c56)C[C@H]4N(C)C3)(C(C)C)C(=O)N12` [Bromocriptine mesylate], the figure is 18.2.
As for `C=CCN1C[C@H](C(=O)N(CCCN(C)C)C(=O)NCC)C[C@@H]2c3cccc4[nH]cc(c34)C[C@H]21` [Cabergoline], the figure is 12.4; as for `CN1C[C@H](C(=O)N[C@]2(C)O[C@@]3(O)[C@@H]4CCCN4C(=O)[C@H](Cc4ccccc4)N3C2=O)C[C@@H]2c3cccc4[nH]cc(c34)C[C@H]21` [Dihydroergotamine mesylate], 0.33.
For `Cc1cccc([C@H](C)c2c[nH]cn2)c1C` [Dexmedetomidine hydrochloride], the excitability was determined as 5.7.
As for `O=c1[nH]c2ccccc2n1C1CCN(CCCC(c2ccc(F)cc2)c2ccc(F)cc2)CC1` [Pimozide], the excitability was -0.377.
Consider `CC(O)(CS(=O)(=O)c1ccc(F)cc1)C(=O)Nc1ccc(C#N)c(C(F)(F)F)c1` (stereo unspecified) [Bicalutamide], for which the excitability amounted to 3.42.
As for `CCN(C)C(=O)Oc1cccc([C@H](C)N(C)C)c1` [Rivastigmine tartrate], the figure is 3.52.
